# Hit rate of the full screen: of about 93,000 compounds, about 500 (0.54%) were called active.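 How the source made its calls: active means primary inhibition of 50% or more at 10 µM, then 40% or more on retest; inactive means the rest.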 The entries come from a sample that favours actives as a whole.
# Target: Integrin beta-2 (Homo sapiens) + Integrin alpha-M (Homo sapiens) (UniProt P05107+P11215)
# Assay: inhibitors of CD11b/CD18 adhesion to fibrinogen, primary screen, K562 cells, luminescence (AID 1497)
# Settings: ATPlite luminescence, at 10 µM, active compounds read high, Mn2+ added to activate the integrin
# Integrin beta-2 (Homo sapiens) + Integrin alpha-M (Homo sapiens), sequence (P05107 whole entry, looked up, other chains not shown): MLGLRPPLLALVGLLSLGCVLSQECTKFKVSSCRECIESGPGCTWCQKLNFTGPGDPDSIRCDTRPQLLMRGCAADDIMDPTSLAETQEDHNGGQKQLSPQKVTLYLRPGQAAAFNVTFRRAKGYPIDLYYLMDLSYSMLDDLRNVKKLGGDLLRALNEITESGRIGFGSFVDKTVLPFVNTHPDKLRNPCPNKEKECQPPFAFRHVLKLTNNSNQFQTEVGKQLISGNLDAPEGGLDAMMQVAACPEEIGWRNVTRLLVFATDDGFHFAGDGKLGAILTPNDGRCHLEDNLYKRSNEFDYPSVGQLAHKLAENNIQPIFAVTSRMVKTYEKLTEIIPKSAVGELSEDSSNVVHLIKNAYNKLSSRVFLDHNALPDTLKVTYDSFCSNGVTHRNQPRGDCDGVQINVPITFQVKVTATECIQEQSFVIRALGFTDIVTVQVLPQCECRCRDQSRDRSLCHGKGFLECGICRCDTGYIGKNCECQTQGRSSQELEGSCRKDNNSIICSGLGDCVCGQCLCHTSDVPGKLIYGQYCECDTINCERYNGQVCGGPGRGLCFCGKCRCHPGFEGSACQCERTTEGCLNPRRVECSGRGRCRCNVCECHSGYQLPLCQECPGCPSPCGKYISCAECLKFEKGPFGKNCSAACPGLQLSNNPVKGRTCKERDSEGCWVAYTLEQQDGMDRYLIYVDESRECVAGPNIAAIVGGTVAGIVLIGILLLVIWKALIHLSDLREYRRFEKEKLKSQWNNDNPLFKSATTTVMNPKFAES
row,Structure (SMILES),inhibition
1,CCC(=O)NC(Nc1nc2ccc(C)cc2s1)(C(=O)OC)C(F)(F)F (centres undefined),-4.9% (inactive)
2,COc1ccc(C(CC(=O)Nc2ccc(C)cc2)NC(=O)C(F)(F)F)cc1 (centres undefined),-24.1% (inactive)
3,Cc1cccc(NC(=O)Cn2c(=O)n(Cc3ccccc3)c(=O)c3c(C)c(C)sc32)c1,-17.5% (inactive)
4,Cc1nn(-c2ccccc2)c(Cl)c1/C=C/C(=O)c1ccc(O)cc1,25.9% (inactive)
5,O=C(CSc1ccc(C(F)(F)F)cc1[N+](=O)[O-])NCCOc1ccccc1,-6% (inactive)
6,Cc1nc(CNS(=O)(=O)c2cccnc2)cs1,-2.1% (inactive)
7,O=C(CN1CCN(c2ccccn2)CC1)N1CCc2ccccc21,5.5% (inactive)
8,Cc1[nH]c2ccccc2c1/C=N/NC(=O)CNC(=O)c1ccc2c(c1)OCO2,-16% (inactive)
9,COc1ccc(/C=C2/C(=O)OCc3cc(OC)c(OC)cc32)c(OC)c1,0.8% (inactive)
10,COC(=O)N/N=C/c1ccc(-c2ccc(Cl)c(Cl)c2)o1,9.8% (inactive)
11,Cc1ccc(-c2cc(N)on2)cc1,-5.1% (inactive)
12,CCCCCCCCC(=O)NCCOc1ccccc1,2.8% (inactive)
13,COc1ccc(C2Nc3ccccc3C(=O)N2c2ccc(F)cc2)cc1Cn1nnc2ccccc21 (centres undefined),12.2% (inactive)
14,O=C(CSc1ccc2nnc(-c3ccccc3)n2n1)N1CCCc2ccccc21,29.7% (inactive)
15,Cc1ccc(-c2nn(-c3ccccc3)cc2C(=O)Nc2cccc(S(=O)(=O)N3CCOCC3)c2)cc1,-5.6% (inactive)
16,CCCOC(=O)c1c(NC(=O)c2cnn3c2NC(c2ccccc2)CC3C(F)(F)F)sc2c1CCCC2 (centres undefined),-9.3% (inactive)
17,Cc1cc(SCC(=O)NCCN2C(=O)CSC2=O)nc2ccccc12,13% (inactive)
18,O=C(OCc1ccc(Br)cc1)c1cccc(-c2nnc(-c3ccccc3)o2)c1,6.5% (inactive)
19,CCOC(=O)c1cc2ccccc2nc1C,-6.1% (inactive)
20,Cc1cccc(NC(=O)c2ccccc2NC(=O)C(C)(C)C)n1,-2% (inactive)
21,Cc1sc2ncnc(Sc3nc4ccccc4s3)c2c1C,-5.9% (inactive)
22,CCOc1cc(CNCc2ccccn2)ccc1OCC(=O)NC(C)(C)C,7.5% (inactive)
23,CCOC(=O)c1cnc2ccc(F)cc2c1Nc1ccc2c(c1)OCCO2,2.6% (inactive)
24,CCCN(CC1COc2ccccc2O1)C(=S)Nc1ccc(C)cc1 (centres undefined),9.6% (inactive)
25,CC(=O)N1CCN(CC(=O)Nc2ccc(SC(F)F)cc2)CC1,-3.7% (inactive)
26,COc1ccc(CCNc2cc(C)nc3c(-c4ccc(Cl)cc4)c(C)nn23)cc1OC,2.7% (inactive)

row,Structure (SMILES),inhibition
1,N#CCOc1ccc(C2=NO[C@@H]3[C@@H]4C[C@@H]([C@H]5C(=O)N(c6ccc7c(c6)OCO7)C(=O)[C@@H]45)[C@H]23)cc1,-2% (inactive)
2,COCCOCCn1cnc2ccccc21,2.3% (inactive)
3,CCCc1ccc(-c2c(C)sc(NC(=O)c3ccnn3C)c2C#N)cc1,62.4% (active)
4,CCCCCC(=O)Nc1ccc2oc(-c3ccncc3)nc2c1,-1.9% (inactive)
5,Cc1[nH]n(-c2cccc(Cl)c2)c(=O)c1/C=N/n1c(C)nc2ccccc2c1=O,16.1% (inactive)
6,O=C1NC(c2ccc(-c3ccccc3[N+](=O)[O-])o2)C(C(=O)c2ccc(Cl)cc2)C(O)(C(F)(F)F)N1 (centres undefined),13.3% (inactive)
7,Cc1ccc(NC(=O)NC(=O)CSc2nnc(-c3ccc(OC(F)F)cc3)n2N)c(C)c1,2.1% (inactive)
8,O=C(CSc1nc2ccccc2c(=O)n1CCCO)N1CCc2ccccc21,21.1% (inactive)
9,Cc1c(C(=O)OC(C)C)sc(NC(=O)c2cccnc2)c1C#N,86% (active)
10,Cc1ccc(C2CC(=O)NC(SCC(=O)OCc3ccccc3)=C2C#N)o1 (centres undefined),29.9% (inactive)
11,CCN(c1ccc(NC(=O)COC(=O)CCc2nc3ccccc3n2-c2ccccc2)cc1)C(C)C,15.2% (inactive)
12,C/C(=C/C(=O)N1CCN(C)CC1)C(=O)O,-9.1% (inactive)
13,COc1ccc(OC)c(/C=C/C(=O)OCC(=O)Nc2ccc3c(c2)OCCO3)c1,24.4% (inactive)
14,O=C(COC(=O)Cc1ccc(F)cc1)Nc1cc(S(=O)(=O)N2CCOCC2)ccc1N1CCCC1,-0.6% (inactive)
15,COc1ccc(C(=O)Nc2ccccc2C(=O)N/N=C/c2ccc(O)c(OC)c2)cc1,106% (inactive)
16,CCOC(=O)/C(C#N)=C/c1ccc(N2CCN(Cc3ccccc3)CC2)cc1,82.1% (inactive)
17,COC(=O)c1ccccc1NC(=O)c1ccccc1NS(C)(=O)=O,-14.9% (inactive)
18,FC(F)Oc1ccccc1NC(=S)Nc1cccc(Cl)c1Cl,64.3% (inactive)
19,Cc1ccc(NC(=O)c2sc3nc(N)c(C#N)cc3c2N)cc1,10.7% (inactive)
20,CCOCCCNC(=O)C(=O)NCCCOCC,-3% (inactive)
21,O=C(NCC1CCCO1)/C(=C/c1ccc(Cl)cc1)NC(=O)c1ccccc1 (centres undefined),2.4% (inactive)
22,CCCCC1N2CC3([N+](=O)[O-])CN1CC([N+](=O)[O-])(C2)C3(C)C (centres undefined),-3.2% (inactive)
23,CCCn1c(C)cc(/C=C(\C#N)C(=O)OCC(=O)Nc2cc(OC)c(OC)c(OC)c2)c1C,5.7% (inactive)
24,CN(C(=O)c1c(Cl)cnn1C)C12CC3CC(CC(C3)C1)C2,-23% (inactive)
25,OC(COCC1COc2ccccc2O1)CN1CCN(c2ccc(F)cc2)CC1 (centres undefined),-1.1% (inactive)
26,COc1ccccc1CN(C)C(=O)C1(c2ccc(Cl)cc2)CC1,11.8% (inactive)

row,Structure (SMILES),inhibition
1,CCCOc1cc(C)c(S(=O)(=O)n2nnc3ccccc32)cc1C,2.3% (inactive)
2,Cc1c(Br)c([N+](=O)[O-])nn1CC(=O)Nc1sc2c(c1C(=O)OC(C)C)CCC(C)C2 (centres undefined),-9.3% (inactive)
3,Cc1cccc(CC(=O)N2CCN=C2SCc2ccc([N+](=O)[O-])cc2)c1,-1.1% (inactive)
4,CCOC(=O)c1cc(NC(=O)c2cccnc2)cc(C(=O)OCC)c1,-52.6% (inactive)
5,Cc1ccc(-n2ncc3c(N4CCN(c5ccc(F)cc5)CC4)ncnc32)c(C)c1,39.7% (inactive)
6,Cc1c(NS(=O)(=O)c2ccc(NC3CCCC3)c([N+](=O)[O-])c2)c(=O)n(-c2ccccc2)n1C,1% (inactive)
7,COc1ccc(C(=O)Nc2ccccc2C(=O)N/N=C/c2ccccc2OC)cc1,65.1% (active)
8,CCCN1CNC(=S)N(CCc2ccccc2)C1,-28.3% (inactive)
9,O=C(Nc1cccc(F)c1)c1coc(=O)c(Br)c1,-10.2% (inactive)
10,CCOc1ccc(NC(=O)c2ccccc2NS(C)(=O)=O)cc1,-19.4% (inactive)
11,O=C(Nc1ccccc1)c1ccccc1NC(=O)C(F)(F)F,77.1% (active)
12,Cc1nc(NC(=O)c2cccc(Cl)c2)sc1-c1csc(Nc2cccc(Cl)c2)n1,-4% (inactive)
13,COc1cccc(N(C(=O)C2COc3ccccc3O2)C(C(=O)NC2CCCCC2)c2ccc(O)cc2)c1 (centres undefined),-5% (inactive)
14,C/C(=N\NC(=O)CCn1nc(C)cc1C)C(C)(C)C,1% (inactive)
15,Cc1c(Cl)cccc1NC(=O)CC1SC(=NCC2CCCO2)NC1=O (centres undefined),12.8% (inactive)
16,CC1(c2cccc([N+](=O)[O-])c2)CC(C)(C)N(C(=O)c2ccccc2)c2ccccc21 (centres undefined),12.3% (inactive)
17,Cc1ccc(C)c(NC(=S)NCC(c2cccnc2)N2CCOCC2)c1 (centres undefined),-16.8% (inactive)
18,CC(C)NC(=S)N1CCN(C(c2ccccc2)c2ccccc2)CC1,-11.6% (inactive)
19,Cc1cc(N2CCN(S(=O)(=O)c3ccc(C)c(C)c3)CC2)c2ccccc2n1,41.1% (inactive)
20,COc1ccccc1N=Cc1c(O)c2ccccc2oc1=O,6% (inactive)
21,CCCc1c(C)nc2c(Br)cccc2c1Cl,13.2% (inactive)
22,Cc1ccc(-n2nc3cc(Cl)c(NC(=O)c4ccco4)cc3n2)cc1,3.9% (inactive)
23,Cc1cc(C)c(NC(=O)c2oc3ccccc3c2COc2ccccc2)c(C)c1,-5.4% (inactive)
24,Cc1[nH]n(-c2cccc(Cl)c2)c(=O)c1-c1ccc(Cl)cc1,94.7% (active)
25,COc1ccc(Cl)cc1NC(=O)CNc1ccccc1F,0.4% (inactive)
26,N#Cc1c(NC(=O)c2ccc(N3CCOCC3)c([N+](=O)[O-])c2)sc2c1CCCC2,2.3% (inactive)

row,Structure (SMILES),inhibition
1,CCOc1ccc(/C=N/OCC(=O)NCc2cccs2)cc1,9% (inactive)
2,O=C(N/N=C/c1cccc([N+](=O)[O-])c1)C1CC(=O)N(c2ccc(Br)cc2)C1 (centres undefined),-4.8% (inactive)
3,Cc1nc2c(-c3ccccc3)c(C)[nH]n2c(=O)c1Cl,-1.6% (inactive)
4,COc1ccc(Cn2c(=O)sc3ccccc32)cc1OC,75.8% (active)
5,C=CCNC(=S)NNC(=O)COc1c(Cl)cc(Cl)cc1Cl,-6.9% (inactive)
6,Cc1ccc(/C=N/NC(=O)CNC(=O)COc2ccccc2)o1,-10.5% (inactive)
7,Cc1ccc(S(=O)(=O)C(C#N)c2nc3ccccc3nc2N2CCCC2)cc1C (centres undefined),63.1% (active)
8,CC(=O)N1C(C)c2ccccc2C(C)(C)CC12CCCCC2 (centres undefined),-35.8% (inactive)
9,O=C(Nc1nnc(C2COc3ccccc3O2)o1)c1ccc(F)cc1 (centres undefined),-27.3% (inactive)
10,CC(C)(C)n1nnnc1C(c1ccc(F)cc1)N1CCN(Cc2ccc3c(c2)OCO3)CC1 (centres undefined),-11.6% (inactive)
11,CC(C)C(=O)Nc1cccc(NC(=O)c2ccc([N+](=O)[O-])cc2Cl)c1,-3.1% (inactive)
12,C=CCn1c(SCC(N)=O)nnc1-c1cc2c(s1)CCC(CC)C2 (centres undefined),18.8% (inactive)
13,Cc1ccc(C)c(NC(=O)C(OC(=O)c2ccc(C)s2)c2ccccc2)c1 (centres undefined),16.7% (inactive)
14,Cc1nn(CCOc2ccccc2)c(=O)n1-c1ccccc1F,-0.4% (inactive)
15,CCOC(=O)c1sc(NC(=O)CSc2ncccn2)c(C#N)c1C,-4.4% (inactive)
16,O=C(Cc1coc2ccc3ccccc3c12)NCc1cccs1,-3.3% (inactive)
17,Nc1nc(CC(=O)CSc2ccc(Cl)cc2)nc(Nc2ccc(F)cc2)n1,-3.1% (inactive)
18,COC(=O)c1ccc(NC(=O)c2ccccc2NS(=O)(=O)c2ccccc2)cc1,102% (active)
19,CC(C)[C@H](NC(=O)c1ccc(F)cc1)C(=O)OCC(=O)NC(=O)c1cccn1C,-23.1% (inactive)
20,Cc1ccc(-c2nc(C)sc2CC(=O)OCC(=O)Nc2c(F)cccc2F)cc1,16.1% (inactive)
21,COc1ccc(C(=O)Nc2ccc(CN3CCOCC3)cc2)cc1,-3.3% (inactive)
22,O=c1oc2cc(O)ccc2cc1-c1ccc(F)cc1,-2.5% (inactive)
23,COc1ccc2nc(SCc3ccccc3)nc(C)c2c1,1.5% (inactive)
24,CC(=C/c1ccccc1)/C=N/NC(=O)c1cc(C)oc1C,4.2% (inactive)
25,CCOc1ccc(S(=O)(=O)N/N=C(\C)c2ccc(Cl)c(Cl)c2Cl)cc1,8.2% (inactive)
26,Cn1c(CN2CCOCC2)nc2cc(NC(=O)c3ccc(Cl)cc3)ccc21,87.2% (active)
